Screening results deposited in PubChem by National Center for Advancing Translational Sciences (NCATS).
KDM5B inh – Primary screen for KDM5B Histone Demethylases FDH-coupled qHTS. Lysine-specific demethylase 5B (Homo sapiens), Q9UGL1. KDM5B demethylase, FDH-coupled NADH fluorescence (FDH is formaldehyde dehydrogenase). Potency, µM (series often up to 57.7 µM), hits mostly inhibitors. 2.6% of 220,000 active. AID 1347165, 2019; active = well fitted inhibition curve with a large enough effect; also: nearly all actives have a fitted effect of over 70% in size
Target sequence (Q9UGL1 whole entry, looked up): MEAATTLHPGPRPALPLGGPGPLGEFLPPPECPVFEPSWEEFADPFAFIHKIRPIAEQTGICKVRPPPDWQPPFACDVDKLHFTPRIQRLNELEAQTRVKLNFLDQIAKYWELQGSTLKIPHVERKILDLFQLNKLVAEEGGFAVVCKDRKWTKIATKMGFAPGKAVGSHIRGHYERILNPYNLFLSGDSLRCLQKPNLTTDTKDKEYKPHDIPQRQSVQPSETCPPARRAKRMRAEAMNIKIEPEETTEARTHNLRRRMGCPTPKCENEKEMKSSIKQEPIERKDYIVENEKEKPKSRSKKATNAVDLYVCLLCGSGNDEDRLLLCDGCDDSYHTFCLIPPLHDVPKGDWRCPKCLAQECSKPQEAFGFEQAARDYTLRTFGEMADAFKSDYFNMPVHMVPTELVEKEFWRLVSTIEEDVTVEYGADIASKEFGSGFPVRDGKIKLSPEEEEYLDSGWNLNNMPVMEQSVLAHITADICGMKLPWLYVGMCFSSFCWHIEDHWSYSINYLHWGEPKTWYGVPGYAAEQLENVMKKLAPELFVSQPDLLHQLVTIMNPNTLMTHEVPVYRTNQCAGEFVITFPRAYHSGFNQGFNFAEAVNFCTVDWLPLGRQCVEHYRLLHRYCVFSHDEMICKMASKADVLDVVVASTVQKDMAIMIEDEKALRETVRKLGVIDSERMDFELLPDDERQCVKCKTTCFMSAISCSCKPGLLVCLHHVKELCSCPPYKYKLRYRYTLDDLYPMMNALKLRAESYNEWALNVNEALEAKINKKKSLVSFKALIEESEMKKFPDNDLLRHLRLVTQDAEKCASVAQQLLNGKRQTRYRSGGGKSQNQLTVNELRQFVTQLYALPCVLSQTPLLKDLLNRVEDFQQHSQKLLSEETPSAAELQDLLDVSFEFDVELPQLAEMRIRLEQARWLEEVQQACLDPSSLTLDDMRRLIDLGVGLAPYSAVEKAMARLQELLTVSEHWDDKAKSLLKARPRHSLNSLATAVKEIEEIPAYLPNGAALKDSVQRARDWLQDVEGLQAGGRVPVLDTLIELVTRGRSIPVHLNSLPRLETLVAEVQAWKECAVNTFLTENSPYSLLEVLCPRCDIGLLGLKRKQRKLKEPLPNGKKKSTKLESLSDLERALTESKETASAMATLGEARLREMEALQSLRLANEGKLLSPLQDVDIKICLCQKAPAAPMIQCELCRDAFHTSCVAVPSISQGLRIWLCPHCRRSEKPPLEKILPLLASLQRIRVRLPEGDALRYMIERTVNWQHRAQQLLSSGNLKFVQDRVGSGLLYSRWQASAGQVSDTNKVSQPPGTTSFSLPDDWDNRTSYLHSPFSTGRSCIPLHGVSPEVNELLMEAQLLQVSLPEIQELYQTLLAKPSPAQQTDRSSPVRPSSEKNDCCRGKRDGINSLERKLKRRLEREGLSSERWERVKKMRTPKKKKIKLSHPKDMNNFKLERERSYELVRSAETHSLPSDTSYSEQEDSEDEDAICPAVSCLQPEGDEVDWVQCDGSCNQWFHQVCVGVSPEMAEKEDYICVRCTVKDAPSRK
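Compound dilutions met 200 nM (final) KDM5BΔAP for 10 min at room temperature before substrate addition. The substrate mix held 12.5 µM H3K4me3 with cofactors 25 µM α-ketoglutarate and 50 µM Fe²⁺. NADH signal gain over 30 min defined activity.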
Each line names hits and unclear results; the compound was inactive in the other large screens. This is one part of a sample in which hits are shown more often than they occur.

CCn1c(C(=O)NCC(=O)NC2CC2)cc2ccccc21	none
CCO[C@H]1CN(C(=O)c2nc3ccccc3[nH]c2=O)C[C@@H]1O	KDM5B inh 25µM
Cc1nnc(-c2cc(NCc3cccs3)ccn2)n1C1CCCCC1	none
CCCn1c(N2CCN(CC(N)=O)CC2)nc2c1c(=O)[nH]c(=O)n2C	none
CN(C)C[C@@H]1CN(c2ncccn2)C[C@H]1NC(=O)c1cc2ccccc2[nH]1	KDM5B inh 28µM
CCOc1ccc(-c2cc3c(=O)n(CCNC(=O)c4ccoc4)ccn3n2)cc1	KDM5B inh 22µM
CC(C)(C)c1ccc(C(=O)Nc2ccc([C@H]3OCC(=O)N[C@@H]3CO)cc2)cc1	none
CCC1(N2CCN(S(=O)(=O)c3ccc(Cl)cc3C)CC2)CCN(C(=O)C(C)C)C1 (centres undefined)	none
CC(C)n1nccc1N(CC(=O)Nc1ccc(C#N)cc1)S(=O)(=O)c1ccccc1	none
COc1ccc(NC(=O)C2(C)CCCc3cnc(N(C)C)nc32)cn1 (centres undefined)	KDM5B inh 35µM
COCCN1CCC2(C1)CN(C)c1ccc(C(=O)Nc3ccccc3)cc12 (centres undefined)	KDM5B inh 25µM
Cc1ccc(NCC(=O)Nc2cc(C(F)(F)F)ccc2-n2cncn2)c(F)c1	none
Cc1ccccc1CNC(=O)c1cc(=O)[nH]c2ccccc12	none
Fc1ccccc1OCC1CCCN(c2nccc(-c3cccnc3)n2)C1 (centres undefined)	KDM5B inh 28.2µM
COc1ccc(OC)c(CNC(=O)Cc2cccn2-c2ccc(C)cc2)c1	none
COc1ccc(OC)c(NC(=O)c2cc(C3CC3)nc3c2c(C)nn3-c2ccc(C)cc2)c1	none
CS(=O)(=O)NC1CCCN(C(=O)c2cc(F)ccc2F)C1 (centres undefined)	none
Cc1nc(CCC(=O)NCc2cc3n(n2)CCCN(C(=O)N(C)C)C3)n[nH]1	none
O=C(NCc1nnc2ccc(-c3ccccc3)nn12)c1ccc(Cl)s1	KDM5B inh 22.4µM
Fc1ccc(CCc2nc(C3CCOC3)no2)cc1F (centres undefined)	none
CCNC(=O)C1CCN(C(=O)Cn2c(=O)c3c(ncn3CCOC)n(Cc3ccccc3)c2=O)CC1	none
CN(CC(=O)NC1CC1)c1nc(-c2cccs2)nc2ccccc12	none
CN(C)C[C@@H]1CN(Cc2cccnc2)C[C@H]1NC(=O)c1ccccc1Cl	none
Cn1cc(-c2cccc(C(F)(F)F)c2)c2nc(CNc3ccccc3)cn2c1=O	KDM5B inh 35µM
COc1cc(C(=O)Nc2cccc3cccnc23)ccc1C	none
COCCNC(=O)c1ccc2c(c1)N(C)C(CC(=O)NCc1ccccn1)CO2 (centres undefined)	KDM5B inh 28µM
Cn1c(Cn2cccn2)nnc1C1CCCN(C(=O)c2ccc(=O)[nH]c2)C1 (centres undefined)	none
O=C(Cn1cc(C(=O)c2ccccc2)c2ccccc21)NCc1ccccc1	none
COc1ccc(C(=O)c2sc(Nc3cccc(Cl)c3)nc2N)cc1OC	none
COc1ccc(-c2noc(-c3ccc(N4CCCOCC4)nc3)n2)cc1	KDM5B inh 32µM
Cc1nnnn1-c1cccc(-c2nc(C3CCOC3)no2)c1 (centres undefined)	none
COCCNC(=O)C(NC(=O)CC(C)C)C1CCN(C(=O)c2ccc3c(c2)OCO3)CC1 (centres undefined)	none
CC(CCCCCCCCCCCCCO)(C(=O)O)C(=O)O	none
CCCOCCCNC(=O)c1c(C)noc1-c1ccc2c(c1)OCO2	KDM5B inh 28µM
O=C(O)c1ccc(NCc2c(Cl)cccc2Cl)cc1	none
CS(=O)(=O)c1cccc(C(=O)N2CCN(CCc3ccccc3)CC2)c1	none
O=C(CC1CC1)NC1CCCc2nc(-c3ccccc3)ncc21 (centres undefined)	none
Cc1cc(C)c(CN2CCC3(Cc4ccccc4CNC3=O)C2)c(C)c1 (centres undefined)	none
COc1ccccc1-c1ncc2c(n1)OCCN(Cc1ccc(F)cc1F)C2=O	KDM5B inh 35µM
C/C(=N/NC(=O)c1cccs1)c1ccc(Cl)cc1	none
Cc1nn(C)c(Cl)c1C=O	none
CC(=O)c1ccc(NC(=O)CSc2nnc3ccc(-c4ccc(Cl)cc4)nn23)cc1	none
Fc1ccc(Cc2nc3nccc(-c4cccs4)n3n2)cc1	KDM5B inh 28µM
CSc1ccc(Cl)c(C(=O)NC(C)c2ccncc2)c1 (centres undefined)	none
CCn1cnc2c1c(=O)n(CC(=O)Nc1ccc(OC(F)F)cc1)c(=O)n2Cc1ccccc1	none
Cc1c(C(=O)NCCc2ccc(Cl)cc2)cccc1-n1cnc2cccnc21	none
O=C(CN1CC2CC(C1)[C@H]1CCCC(=O)N1C2)NCCCN1CCN(c2ccccc2)CC1 (some centres undefined)	none
CCc1noc(-c2ccn3c(CNC(=O)c4ccccn4)nnc3c2)n1	none
Cc1ccc(-n2nnc(-c3nc(-c4ccccc4Cl)no3)c2C)cc1F	none
CN1CCN(c2cc(=O)c3ccnc(Nc4ccc(F)c(Cl)c4)c3o2)CC1	none
Cn1ncc2c(C(=O)N3CCOCC3)cc(C(C)(C)C)nc21	none
COc1ccc(C)cc1NC(=O)CNC(=O)NOCc1ccccc1	none
O=C(c1ccoc1)N1CCCn2cc(-c3ccccc3)nc21	none
O=C(Cc1c[nH]c2ncc(-c3ccccc3)cc12)NCCCn1ccnc1	KDM5B inh 39.8µM
CCCCOc1ccc(CNC(=O)C2COc3ccc(OC)cc3C2)cc1 (centres undefined)	none
Cc1cc(C[C@@H]2COC[C@@H]2NC(=O)c2ccccc2-c2ccc(F)cc2)on1	none
CCN1CCN(c2nc3c(c(=O)n(C)c(=O)n3C)n2CC(N)=O)CC1	none
CN1C(=O)C2(CCN(C(=O)CCc3ccccc3)C2)c2ccccc21 (centres undefined)	none
COc1cc(C(=O)N2CC[C@@]3(O)CCN(S(C)(=O)=O)C[C@H]3C2)ccn1	none
CCn1c(CO)nnc1C1CC(NC(=O)c2ccccc2-n2cccn2)C1 (centres undefined)	none
Cc1cc2ccccc2n1CC(=O)Nc1ccccc1	none
O=C(Nc1ccccc1C(=O)NCc1cccnc1)c1cccnc1	none
CNC(=O)c1cnc2c(c1)N(C(=O)Cc1ccc(C(C)C)cc1)CCC2	none
O=c1ncn(CC2CC2)c2ccc(-c3ccc(F)cc3F)nc12	KDM5B inh 32µM
Cc1noc(C)c1CN1CCNc2cc(Nc3cccnc3)ncc2C1	none
CC(C)n1ncc2cc(NC(=O)c3ccc(Cl)c(S(=O)(=O)N4CCCCC4)c3)cnc21	none
CNc1cc(C)nc(N2CC[C@H](N3CCOCC3)[C@H](CCC(=O)O)C2)n1	none
CCCCc1nn2cc(-c3ccc(CC)cc3)nc2s1	none
Cc1ccc(Cc2cnc(NC(=O)c3cc(=O)c4cc(C)cc(C)c4o3)s2)cc1	none
COc1ccccc1C(=O)N1CCN(c2cc(-c3cccs3)[nH]n2)CC1	none
CCCn1ccnc1SCC(=O)Nc1sc2c(c1C#N)CCCC2	none
O=C(Nc1cccc(F)c1)N1CC2CC(C1)[C@H]1CCCC(=O)N1C2 (some centres undefined)	none
Cc1ccc(NC(=O)C2CCN(C(=O)N3CCOc4ccccc43)CC2)c(Cl)c1	none
O=[S+]([O-])(Nc1cccnc1)c1ccc2c(c1)OCCN(CC1CCOCC1)C2	none
O=C(Nc1cccc(F)c1)c1cc2n(n1)CC(c1ccc(Br)cc1)OC2 (centres undefined)	KDM5B inh 25µM
Cc1c(C(=O)NC2CCS(=O)(=O)C2)nnn1-c1ccccc1 (centres undefined)	none
